# Several values for one entry are separate records, joined by “and”; a condition that tells them apart may be missing. Identical values can stand only once. Inconclusive results are not listed. Activity calls are given as the source filed them. Calls come from the whole dose curve; as a rule, active = well fitted activation curve with a large enough effect; inconclusive = small, poorly fitted or top-dose-only effect; inactive = no such curve, though single readings can be large or run the other way.
# Target: Cellular tumor antigen p53 (Homo sapiens) (UniProt P04637)
# Test: Primary qHTS for small molecule compounds that upregulate eGFP-tagged delta133p53alpha (in N-terminal) cells. (AID 2060322);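 note: cells pre-induced with doxycycline then dosed without doxycycline; series mostly up to about 56 µM; 0% = DMSO vehicle and 100% = reference activator; nearly all actives have a fitted effect of over 75% in size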
# Conditions: NCI-H358 eGFP-delta133p53alpha fluorescence, 24 h; activation: hits give high values
# Summary of the method: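 NCI-H358 cells pre-induced 24 h with 10 ng/ml doxycycline for eGFP-delta133p53alpha, plated dox-free and exposed 24 h at 37C to titrated compounds. Fixed, Hoechst-stained; gated GFP peak intensity by laser scanning cytometry, normalized to DMSO (0%) and 57.5 uM 5-azacytidine (100%).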
# Cellular tumor antigen p53 (Homo sapiens), sequence (P04637 whole entry, looked up): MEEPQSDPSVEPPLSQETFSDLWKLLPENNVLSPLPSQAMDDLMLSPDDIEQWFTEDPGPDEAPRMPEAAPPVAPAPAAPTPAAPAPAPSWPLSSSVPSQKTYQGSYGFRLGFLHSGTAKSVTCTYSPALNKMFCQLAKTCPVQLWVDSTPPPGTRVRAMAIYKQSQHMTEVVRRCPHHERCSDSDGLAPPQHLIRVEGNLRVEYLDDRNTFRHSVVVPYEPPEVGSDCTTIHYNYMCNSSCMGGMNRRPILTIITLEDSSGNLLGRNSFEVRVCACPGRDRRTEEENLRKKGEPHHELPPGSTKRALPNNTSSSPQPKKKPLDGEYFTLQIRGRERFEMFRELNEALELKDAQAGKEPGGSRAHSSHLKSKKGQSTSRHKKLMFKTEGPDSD
row,SMILES,activation
1,CCCCCCCCCCCCCC[N+](C)(C)Cc1ccccc1,27.6% (inactive)
2,CN1CCN(C(=O)C2CCCCC2)CC1,-11.7% (inactive)
3,Nc1cccc2c1CN(C1CCC(=O)NC1=O)C2=O (configuration not stated),21.6% (inactive) and -10.9% (inactive)
4,CCCCOc1cc(C(=O)NCCN(CC)CC)c2ccccc2n1,0% (inactive)
5,O=C1CN(/N=C/c2ccc([N+](=O)[O-])o2)C(=O)N1,-7.53% (inactive)
6,CC(C)(C)CC(C)(C)c1ccc(O)c(-n2nc3ccccc3n2)c1,-0.565% (inactive)
7,OCc1cccnc1,-5.02% (inactive)
8,CS(=O)(=O)c1ccc([C@@H](O)[C@@H](CO)NC(=O)C(Cl)Cl)cc1,15.3% (inactive) and 17.8% (inactive)
9,CCCCC/C(C=O)=C\c1ccccc1,19.8% (inactive)
10,O=C(O)c1ccccc1Nc1cc(Cl)ccc1C(=O)O,-31% (inactive)
11,Nc1ccccc1NC(=O)CCCCCCC(=O)Nc1ccccc1,-13.4% (inactive)
12,CC(C)(C)NCC(O)COc1cccc2c1C[C@H](O)[C@H](O)C2 (some centres not stated),0% (inactive)
13,Cc1cc(C)nc(NS(=O)(=O)c2ccc(N)cc2)n1,24.3% (inactive)
14,CCC(Sc1nnc2c(n1)[nH]c1ccccc12)C(=O)N1c2ccccc2Sc2ccccc21 (configuration not stated),12.3% (inactive)
15,CC(=O)OC(C)OC(=O)C(C)c1ccc(-c2ccccc2)c(F)c1 (configuration not stated),-24.3% (inactive)
16,CC(N)CCCC(C)(C)O (configuration not stated),-2.82% (inactive)
17,Cc1cc(NS(=O)(=O)c2ccc(N)cc2)no1,-13.4% (inactive) and 7.02% (inactive)
18,COc1cc(O)cc(O)c1,-1.67% (inactive)
19,COc1ccc(C(=O)c2ccccc2O)c(O)c1,10.9% (inactive)
20,O=C(N/N=C/c1ccc([N+](=O)[O-])o1)c1ccc(O)cc1,24.3% (inactive)
21,C[C@@H](N)C(=O)O,5.02% (inactive)
22,CN(C)[C@@H](CCOc1cccc2ccccc12)c1ccccc1,8.7% (inactive)

# From PubChem BioAssay (NCATS)
